Assay results as given in paper PMC7862700, “An all-to-all approach to the identification of sequence-specific readers for epigenetic DNA modifications on cytosine”.

How the values were obtained:
Experiment in all cases: DAPPL (digital affinity profiling via proximity ligation, sequencing); 10 mM Tris-HCl pH 7.5, 50 mM NaCl, 1 mM DTT, 4% glycerol, room temperature, 30 min; GST-TFs on glutathione beads, 16-mer random dsDNA library, 0.1% formaldehyde crosslink after washing; high values mean tight binding
[1] = target: T1, FLI1 (Homo sapiens, UniProt Q01543 1-452); conditions: protein: recombinant; tags: N-terminal GST; dsDNA, one strand shown
T1 sequence: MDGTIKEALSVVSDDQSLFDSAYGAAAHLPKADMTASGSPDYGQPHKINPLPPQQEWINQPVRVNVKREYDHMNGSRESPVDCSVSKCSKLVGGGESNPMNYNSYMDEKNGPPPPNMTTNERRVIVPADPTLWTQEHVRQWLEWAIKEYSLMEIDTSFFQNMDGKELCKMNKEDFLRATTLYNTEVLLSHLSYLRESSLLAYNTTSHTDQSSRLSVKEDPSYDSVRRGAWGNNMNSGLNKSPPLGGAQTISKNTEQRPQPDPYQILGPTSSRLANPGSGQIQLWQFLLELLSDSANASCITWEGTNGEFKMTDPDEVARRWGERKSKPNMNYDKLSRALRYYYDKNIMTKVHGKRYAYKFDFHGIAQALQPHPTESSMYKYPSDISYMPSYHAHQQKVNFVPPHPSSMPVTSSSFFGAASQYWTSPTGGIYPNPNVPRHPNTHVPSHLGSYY
Outline: (§1)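 Beads coated with glutathione captured GST-fused human transcription factors that had been expressed in yeast, and the factors were then given DNA barcodes and pooled with a tag-only sample. The pools were incubated with 200 nmole of a random double-stranded 16-mer DNA library in Tris/NaCl/DTT/glycerol buffer for 30 min at room temperature, washed, crosslinked with 0.1% formaldehyde and proximity-ligated with BsaI/T4 ligase at 37 °C for 1 h. PCR amplification and Illumina NextSeq500 sequencing came last. Binding signal is each hexamer's read frequency for a factor divided by its frequency for the tag-only sample.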

[2] = target: T2, ELK1 (Homo sapiens, UniProt P19419 1-428); conditions: protein: recombinant; tags: N-terminal GST; dsDNA, one strand shown
T2 sequence: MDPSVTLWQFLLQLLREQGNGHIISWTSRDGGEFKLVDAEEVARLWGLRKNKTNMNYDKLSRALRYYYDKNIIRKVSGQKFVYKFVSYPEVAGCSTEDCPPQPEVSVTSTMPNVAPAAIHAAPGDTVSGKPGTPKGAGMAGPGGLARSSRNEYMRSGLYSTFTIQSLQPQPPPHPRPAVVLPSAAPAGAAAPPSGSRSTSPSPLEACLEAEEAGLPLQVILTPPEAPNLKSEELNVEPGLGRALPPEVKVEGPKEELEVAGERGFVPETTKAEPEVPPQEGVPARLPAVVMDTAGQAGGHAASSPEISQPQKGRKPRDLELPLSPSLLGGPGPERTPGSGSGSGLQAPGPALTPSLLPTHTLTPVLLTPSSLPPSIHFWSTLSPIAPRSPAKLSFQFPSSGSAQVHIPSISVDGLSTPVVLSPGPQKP
Outline: as §1

[3] = target: T3, ERG (Homo sapiens, UniProt P11308 1-479); conditions: protein: recombinant; tags: N-terminal GST; dsDNA, one strand shown
T3 sequence: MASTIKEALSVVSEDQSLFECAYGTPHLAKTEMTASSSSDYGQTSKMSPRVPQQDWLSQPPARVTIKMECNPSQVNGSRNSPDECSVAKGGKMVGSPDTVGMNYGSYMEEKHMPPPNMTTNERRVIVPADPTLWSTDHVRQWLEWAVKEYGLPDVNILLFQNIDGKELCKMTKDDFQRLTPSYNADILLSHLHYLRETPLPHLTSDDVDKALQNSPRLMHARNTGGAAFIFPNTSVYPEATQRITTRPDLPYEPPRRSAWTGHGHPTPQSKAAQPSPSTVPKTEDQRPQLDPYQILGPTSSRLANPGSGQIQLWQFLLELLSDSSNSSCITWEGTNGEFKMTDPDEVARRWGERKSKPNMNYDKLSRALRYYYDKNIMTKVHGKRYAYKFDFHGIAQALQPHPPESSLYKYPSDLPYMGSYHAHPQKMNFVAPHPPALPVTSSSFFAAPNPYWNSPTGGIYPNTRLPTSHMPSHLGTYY
Outline: as §1

[4] = target: ELF1 (Homo sapiens, UniProt P32519 1-619); conditions: protein: recombinant; tags: N-terminal GST; dsDNA, one strand shown
ELF1, sequence (P32519 whole entry): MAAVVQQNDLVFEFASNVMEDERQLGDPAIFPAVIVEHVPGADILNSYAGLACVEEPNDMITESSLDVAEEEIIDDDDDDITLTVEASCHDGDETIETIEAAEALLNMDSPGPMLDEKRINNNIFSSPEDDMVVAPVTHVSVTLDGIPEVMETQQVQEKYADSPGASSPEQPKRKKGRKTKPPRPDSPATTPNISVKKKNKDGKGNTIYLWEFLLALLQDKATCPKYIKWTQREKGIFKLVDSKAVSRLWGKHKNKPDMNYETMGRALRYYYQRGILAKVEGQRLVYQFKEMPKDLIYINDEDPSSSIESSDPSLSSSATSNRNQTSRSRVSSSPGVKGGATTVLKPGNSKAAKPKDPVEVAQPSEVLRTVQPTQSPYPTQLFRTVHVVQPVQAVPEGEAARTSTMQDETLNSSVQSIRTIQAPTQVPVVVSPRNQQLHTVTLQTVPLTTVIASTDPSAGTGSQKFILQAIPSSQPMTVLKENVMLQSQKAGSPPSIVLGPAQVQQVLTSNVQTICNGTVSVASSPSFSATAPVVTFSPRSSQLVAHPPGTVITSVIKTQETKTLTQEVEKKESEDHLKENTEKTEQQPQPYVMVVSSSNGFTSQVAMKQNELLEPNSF
Outline: as §1

[5] = target: T4, EHF (Homo sapiens, UniProt Q9NZC4 1-300); conditions: protein: recombinant; tags: N-terminal GST; dsDNA, one strand shown
T4 sequence: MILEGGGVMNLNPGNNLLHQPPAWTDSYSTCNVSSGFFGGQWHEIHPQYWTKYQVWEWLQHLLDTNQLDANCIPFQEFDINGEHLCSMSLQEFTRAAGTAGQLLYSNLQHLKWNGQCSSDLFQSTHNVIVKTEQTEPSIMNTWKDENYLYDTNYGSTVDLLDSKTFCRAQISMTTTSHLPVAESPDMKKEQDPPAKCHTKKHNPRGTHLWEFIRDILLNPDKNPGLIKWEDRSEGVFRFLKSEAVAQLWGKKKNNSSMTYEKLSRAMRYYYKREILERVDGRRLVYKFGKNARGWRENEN
Outline: as §1

[6] = target: SPI1 (Homo sapiens, UniProt P17947 1-270); conditions: protein: recombinant; tags: N-terminal GST; dsDNA, one strand shown
Outline: as §1

[7] = target: SPIB (Homo sapiens, UniProt Q01892 1-262); conditions: protein: recombinant; tags: N-terminal GST; dsDNA, one strand shown
SPIB, sequence (Q01892 whole entry): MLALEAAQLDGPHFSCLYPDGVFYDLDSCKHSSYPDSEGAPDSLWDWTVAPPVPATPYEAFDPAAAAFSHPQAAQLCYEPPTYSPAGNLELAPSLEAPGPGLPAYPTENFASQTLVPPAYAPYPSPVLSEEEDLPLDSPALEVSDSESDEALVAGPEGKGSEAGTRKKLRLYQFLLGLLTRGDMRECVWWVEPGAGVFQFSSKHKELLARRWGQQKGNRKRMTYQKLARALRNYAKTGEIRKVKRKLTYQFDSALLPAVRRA
Outline: as §1

[8] = target: T5, ELK3 (Homo sapiens, UniProt P41970 1-407); conditions: protein: recombinant; tags: N-terminal GST; dsDNA, one strand shown
T5 sequence: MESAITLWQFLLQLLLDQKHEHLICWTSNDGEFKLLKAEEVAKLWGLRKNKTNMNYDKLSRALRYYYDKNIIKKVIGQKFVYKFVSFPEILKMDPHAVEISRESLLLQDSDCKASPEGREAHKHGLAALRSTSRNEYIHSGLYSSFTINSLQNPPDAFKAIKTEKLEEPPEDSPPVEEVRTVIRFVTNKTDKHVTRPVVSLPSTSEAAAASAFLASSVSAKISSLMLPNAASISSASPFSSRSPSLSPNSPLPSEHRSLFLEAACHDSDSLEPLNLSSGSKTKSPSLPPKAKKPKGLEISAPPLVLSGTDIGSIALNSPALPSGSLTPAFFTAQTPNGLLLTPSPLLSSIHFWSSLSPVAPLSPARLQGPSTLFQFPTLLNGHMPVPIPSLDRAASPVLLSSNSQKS
Outline: as §1

[9] = target: T6, FEV (Homo sapiens, UniProt Q99581 1-238); conditions: protein: recombinant; tags: N-terminal GST; dsDNA, one strand shown
T6 sequence: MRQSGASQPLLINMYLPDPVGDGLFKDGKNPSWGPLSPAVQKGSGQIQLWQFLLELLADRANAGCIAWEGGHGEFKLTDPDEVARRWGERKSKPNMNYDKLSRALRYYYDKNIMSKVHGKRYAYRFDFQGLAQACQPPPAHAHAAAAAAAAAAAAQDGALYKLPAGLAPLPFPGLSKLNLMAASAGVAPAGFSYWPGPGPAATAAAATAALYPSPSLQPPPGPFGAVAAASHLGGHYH
Outline: as §1

[10] = target: ETV5 (Homo sapiens, UniProt P41161 1-510); conditions: protein: recombinant; tags: N-terminal GST; dsDNA, one strand shown
ETV5, sequence (P41161 whole entry): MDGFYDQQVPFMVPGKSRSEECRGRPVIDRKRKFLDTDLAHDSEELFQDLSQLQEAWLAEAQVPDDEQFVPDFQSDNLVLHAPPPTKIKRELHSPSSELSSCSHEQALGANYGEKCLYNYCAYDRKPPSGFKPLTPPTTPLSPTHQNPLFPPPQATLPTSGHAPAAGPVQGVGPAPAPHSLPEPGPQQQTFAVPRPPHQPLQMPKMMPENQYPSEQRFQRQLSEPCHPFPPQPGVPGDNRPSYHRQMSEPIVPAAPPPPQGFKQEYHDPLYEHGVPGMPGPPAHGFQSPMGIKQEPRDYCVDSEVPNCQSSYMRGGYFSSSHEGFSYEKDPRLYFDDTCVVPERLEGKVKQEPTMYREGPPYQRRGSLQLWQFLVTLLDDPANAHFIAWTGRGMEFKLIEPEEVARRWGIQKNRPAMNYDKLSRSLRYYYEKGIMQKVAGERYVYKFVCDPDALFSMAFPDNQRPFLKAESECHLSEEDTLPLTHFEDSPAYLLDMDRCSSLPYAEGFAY
Outline: as §1

[11] = target: HSF1 (Homo sapiens, UniProt Q00613 1-529); conditions: protein: recombinant; tags: N-terminal GST; chain copies: 3; dsDNA, one strand shown
HSF1, sequence (Q00613 whole entry): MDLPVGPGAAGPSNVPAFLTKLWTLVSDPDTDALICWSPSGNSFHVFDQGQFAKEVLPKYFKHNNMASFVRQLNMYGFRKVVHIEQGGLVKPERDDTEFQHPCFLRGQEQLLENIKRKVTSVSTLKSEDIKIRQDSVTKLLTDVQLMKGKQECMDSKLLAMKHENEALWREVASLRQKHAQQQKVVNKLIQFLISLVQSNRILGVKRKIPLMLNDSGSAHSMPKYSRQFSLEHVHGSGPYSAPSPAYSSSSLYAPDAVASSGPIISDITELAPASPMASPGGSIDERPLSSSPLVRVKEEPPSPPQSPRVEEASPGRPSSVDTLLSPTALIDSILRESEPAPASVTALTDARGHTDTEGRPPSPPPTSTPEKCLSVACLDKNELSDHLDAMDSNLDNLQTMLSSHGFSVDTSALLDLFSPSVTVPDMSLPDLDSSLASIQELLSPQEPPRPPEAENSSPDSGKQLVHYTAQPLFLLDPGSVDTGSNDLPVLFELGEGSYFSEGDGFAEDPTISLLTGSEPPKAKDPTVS
Outline: as §1

[12] = target: T7, SPIC (Homo sapiens, UniProt Q8N5J4 1-248); conditions: protein: recombinant; tags: N-terminal GST; dsDNA, one strand shown
T7 sequence: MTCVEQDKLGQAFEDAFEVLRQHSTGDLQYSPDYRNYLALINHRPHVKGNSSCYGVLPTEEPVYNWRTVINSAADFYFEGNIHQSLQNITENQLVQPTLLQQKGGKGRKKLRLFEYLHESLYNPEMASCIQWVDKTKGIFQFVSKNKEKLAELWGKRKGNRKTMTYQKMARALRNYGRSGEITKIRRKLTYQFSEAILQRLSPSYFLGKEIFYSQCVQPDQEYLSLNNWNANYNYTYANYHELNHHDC
Outline: as §1

[13] = target: ELF4 (Homo sapiens, UniProt Q99607 1-663); conditions: protein: recombinant; tags: N-terminal GST; dsDNA, one strand shown
ELF4, sequence (Q99607 whole entry): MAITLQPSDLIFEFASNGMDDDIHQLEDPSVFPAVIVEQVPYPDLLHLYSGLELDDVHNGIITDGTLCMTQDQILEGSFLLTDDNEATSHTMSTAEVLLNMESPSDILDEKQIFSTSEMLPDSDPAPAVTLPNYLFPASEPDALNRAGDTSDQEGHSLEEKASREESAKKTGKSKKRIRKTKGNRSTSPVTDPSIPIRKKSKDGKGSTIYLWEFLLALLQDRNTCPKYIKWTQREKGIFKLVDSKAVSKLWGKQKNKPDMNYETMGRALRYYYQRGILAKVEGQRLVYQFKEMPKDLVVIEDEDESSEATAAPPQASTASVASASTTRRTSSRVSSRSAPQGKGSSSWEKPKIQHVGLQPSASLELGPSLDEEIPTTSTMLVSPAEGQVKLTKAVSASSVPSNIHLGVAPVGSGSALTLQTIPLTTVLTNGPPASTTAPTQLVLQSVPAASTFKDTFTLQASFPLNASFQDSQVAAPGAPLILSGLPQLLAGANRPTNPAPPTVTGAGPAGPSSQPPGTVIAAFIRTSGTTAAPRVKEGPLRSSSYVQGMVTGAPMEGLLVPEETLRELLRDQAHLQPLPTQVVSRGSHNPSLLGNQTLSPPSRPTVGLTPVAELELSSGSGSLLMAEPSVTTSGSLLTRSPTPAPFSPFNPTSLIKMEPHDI
Outline: as §1

[14] = target: T8, ETV2 (Homo sapiens, UniProt O00321 1-342); conditions: protein: recombinant; tags: N-terminal GST; dsDNA, one strand shown
T8 sequence: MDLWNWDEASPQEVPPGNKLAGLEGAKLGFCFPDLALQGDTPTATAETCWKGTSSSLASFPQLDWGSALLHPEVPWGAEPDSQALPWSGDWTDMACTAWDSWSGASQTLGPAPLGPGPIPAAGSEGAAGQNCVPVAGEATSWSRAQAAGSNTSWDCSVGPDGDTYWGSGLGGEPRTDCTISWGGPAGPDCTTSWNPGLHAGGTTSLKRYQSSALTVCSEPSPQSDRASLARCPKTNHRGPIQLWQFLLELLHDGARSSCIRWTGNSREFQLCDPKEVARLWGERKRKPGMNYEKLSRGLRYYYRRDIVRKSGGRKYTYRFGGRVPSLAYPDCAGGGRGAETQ
Outline: as §1

[15] = target: T9, ELF3 (Homo sapiens, UniProt P78545 1-371); conditions: protein: recombinant; tags: N-terminal GST; dsDNA, one strand shown
T9 sequence: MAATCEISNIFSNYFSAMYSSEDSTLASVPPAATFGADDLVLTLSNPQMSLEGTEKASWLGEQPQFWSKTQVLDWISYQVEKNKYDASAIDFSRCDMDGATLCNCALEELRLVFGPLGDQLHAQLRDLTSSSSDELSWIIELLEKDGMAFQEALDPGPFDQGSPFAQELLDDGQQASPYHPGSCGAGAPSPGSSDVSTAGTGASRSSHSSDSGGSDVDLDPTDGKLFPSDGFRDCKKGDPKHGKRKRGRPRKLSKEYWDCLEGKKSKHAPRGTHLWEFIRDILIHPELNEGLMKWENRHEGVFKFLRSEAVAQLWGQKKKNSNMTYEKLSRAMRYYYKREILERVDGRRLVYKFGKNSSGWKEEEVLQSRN
Outline: as §1

[16] = target: ETV1 (Homo sapiens, UniProt P50549 1-477); conditions: protein: recombinant; tags: N-terminal GST; dsDNA, one strand shown
ETV1, sequence (P50549 whole entry): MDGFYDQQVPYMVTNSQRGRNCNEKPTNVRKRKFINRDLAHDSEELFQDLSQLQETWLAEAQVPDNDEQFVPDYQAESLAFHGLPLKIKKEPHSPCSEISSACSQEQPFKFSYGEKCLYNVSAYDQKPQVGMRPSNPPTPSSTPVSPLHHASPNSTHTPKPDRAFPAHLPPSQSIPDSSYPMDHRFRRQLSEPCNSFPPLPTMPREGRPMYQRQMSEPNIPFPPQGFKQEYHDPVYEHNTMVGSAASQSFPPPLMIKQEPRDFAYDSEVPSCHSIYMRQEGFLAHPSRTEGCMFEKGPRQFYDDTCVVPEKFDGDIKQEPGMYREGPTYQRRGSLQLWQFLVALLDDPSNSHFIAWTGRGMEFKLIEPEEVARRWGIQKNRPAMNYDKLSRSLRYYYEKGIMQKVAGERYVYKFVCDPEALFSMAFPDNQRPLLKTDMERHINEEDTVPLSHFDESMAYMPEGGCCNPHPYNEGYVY
Outline: as §1

[17] = target: T10, GABPA (Homo sapiens, UniProt Q06546 1-454); conditions: protein: recombinant; tags: N-terminal GST; dsDNA, one strand shown
T10 sequence: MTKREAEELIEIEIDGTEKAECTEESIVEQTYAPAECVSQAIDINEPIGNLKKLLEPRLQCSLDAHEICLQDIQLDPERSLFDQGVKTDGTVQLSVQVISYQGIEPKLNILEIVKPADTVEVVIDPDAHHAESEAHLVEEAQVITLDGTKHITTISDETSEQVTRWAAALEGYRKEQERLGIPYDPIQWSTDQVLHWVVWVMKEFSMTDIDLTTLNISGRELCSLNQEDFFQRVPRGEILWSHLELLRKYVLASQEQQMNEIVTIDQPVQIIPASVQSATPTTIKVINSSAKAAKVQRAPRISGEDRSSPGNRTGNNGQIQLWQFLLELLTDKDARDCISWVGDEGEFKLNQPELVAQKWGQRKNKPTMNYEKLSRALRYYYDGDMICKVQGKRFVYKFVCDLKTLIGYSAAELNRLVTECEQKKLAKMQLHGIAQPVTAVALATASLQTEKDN
Outline: as §1

With GGAACA the binding signal [1] was 1.06 fold enrichment (6-mer frequency, TF over GST control), the binding signal [2] was 1.09 fold enrichment (6-mer frequency, TF over GST control) and the binding signal [3] was 1.16 fold enrichment (6-mer frequency, TF over GST control). For the same sequence, the binding signal [4] was 1.02 fold enrichment (6-mer frequency, TF over GST control), the binding signal [5] was 1.12 fold enrichment (6-mer frequency, TF over GST control) and the binding signal [6] was 1.15 fold enrichment (6-mer frequency, TF over GST control). For the same sequence, the binding signal [7] was 1.18 fold enrichment (6-mer frequency, TF over GST control), the binding signal [8] was 1.12 fold enrichment (6-mer frequency, TF over GST control) and the binding signal [9] was 1.01 fold enrichment (6-mer frequency, TF over GST control). For the same sequence, the binding signal [10] was 1.16 fold enrichment (6-mer frequency, TF over GST control), the binding signal [11] was 1.32 fold enrichment (6-mer frequency, TF over GST control) and the binding signal [12] was 1.1 fold enrichment (6-mer frequency, TF over GST control). The binding signal [13] was 1 fold enrichment (6-mer frequency, TF over GST control), the binding signal [14] was 1.11 fold enrichment (6-mer frequency, TF over GST control) and the binding signal [15] was 1.09 fold enrichment (6-mer frequency, TF over GST control). For the same sequence, the binding signal [16] was 1.08 fold enrichment (6-mer frequency, TF over GST control).
For CACAAA, the binding signal [1] was 1.06 fold enrichment (6-mer frequency, TF over GST control), the binding signal [2] was 1.06 fold enrichment (6-mer frequency, TF over GST control) and the binding signal [17] was 1.12 fold enrichment (6-mer frequency, TF over GST control). The binding signal [3] was 1.12 fold enrichment (6-mer frequency, TF over GST control), the binding signal [4] was 1.13 fold enrichment (6-mer frequency, TF over GST control) and the binding signal [5] was 1.11 fold enrichment (6-mer frequency, TF over GST control). The binding signal [6] was 1.13 fold enrichment (6-mer frequency, TF over GST control), the binding signal [7] was 1.04 fold enrichment (6-mer frequency, TF over GST control) and the binding signal [8] was 1.19 fold enrichment (6-mer frequency, TF over GST control). For the same sequence, the binding signal [9] was 1.09 fold enrichment (6-mer frequency, TF over GST control), the binding signal [10] was 1.11 fold enrichment (6-mer frequency, TF over GST control) and the binding signal [11] was 1.02 fold enrichment (6-mer frequency, TF over GST control). The binding signal [12] was 1.07 fold enrichment (6-mer frequency, TF over GST control), the binding signal [13] was 1.11 fold enrichment (6-mer frequency, TF over GST control) and the binding signal [14] was 1.09 fold enrichment (6-mer frequency, TF over GST control). For the same sequence, the binding signal [15] was 1.1 fold enrichment (6-mer frequency, TF over GST control) and the binding signal [16] was 1.03 fold enrichment (6-mer frequency, TF over GST control).
